Assay outcomes as filed in PubChem.
In the library only some 7.3% were active in any assay of this set; here they are far more common.
uPA generation: blocks generation of uPA at the cell surface; cell surface uPA generation assay, qHTS; Potency, µM (titrated, usually from 38.3 µM), inactives show at the top dose activity change, negative = inhibition, hits mostly inhibitors; 0.31% of 330,000 active; AID 540303; active means well fitted inhibition curve with a large enough effect; inconclusive means small, poorly fitted or top-dose-only effect; inactive means no such curve, though single readings can be large or run the other way; tested in mouse RAW 264.7 cells; further: on the % scale 0 is the no-effect control and ±100 the full control effect; nearly all actives have a fitted effect of over 55% in size
NPC1 promoter act: activators of NPC1 promoter | Huh7 NPC1 promoter luciferase reporter, 24 h | 2.4% of 320,000 active | Potency, µM (series often up to 9.22 µM), inactives show at the top dose activation, actives largely listed as activators; further: % of control where 0% means no effect; nearly all actives have a fitted effect of over 60% in size
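Luminescence from an NPC1 promoter-driven luciferase reporter in stably transfected Huh7 cells was measured after 24 h compound treatment at 37 °C, followed by 10 min ambient incubation with luciferase detection reagent.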
ELG1 genotoxic: induces genotoxicity in HEK293T cells with luciferase-tagged ELG1. 1.3% of 330,000 active. Potency, µM (highest dose often 46 µM), without a hit: at the highest dose activity change, positive = activation, most hits filed as activators. HEK293T ELG1-luciferase reporter, luminescence, 16 h; further: % of control where 0% means no effect; nearly all actives have a fitted effect of over 60% in size
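Reporter readout depends on ELG1 protein level, which increases with genetic stress. After 16 hr compound exposure at 37 °C, luciferase activity was quantified using ONE-Glo.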
SMN2 splice enh: enhancers of SMN2 splice variant expression. 2.8% of 210,000 active. AID 1458. Potency, µM (series often up to 46.1 µM), without a hit: at the highest dose activity change, positive = activation, hits mostly activators. HEK293 SMN2-luciferase splicing reporter, luminescence, 30-36 h; further: % of control where 0% means no effect; nearly all actives have a fitted effect of over 55% in size
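qHTS luciferase splicing reporter: luminescence rises when SMN2 exon 7 is included in transfected HEK293 cells. Compound exposure lasted 30-36 h at 37C, with 4.5 mM final sodium butyrate as control, followed by a ONE-Glo read.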
Rab9 prom act: activates the Rab9 promoter | Huh7 Rab9 promoter-luciferase reporter, luminescence, 24 h | Potency, µM (doses to about 9.22 µM), inactives show top-dose activation, negative = inhibition, actives largely listed as activators | 2.8% of 320,000 active | AID 485297; further: % of control where 0% means no effect; nearly all actives have a fitted effect of over 60% in size
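Luminescence from Amplite-detected luciferase (10 minutes, ambient) reports Rab9 promoter activation. Before that, stable Rab9-luciferase Huh7 cells (1500/well, reduced-serum OP-MEM I plus 10% FBS) were exposed to compound for 24 hours at 37C.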
FLuc modulator: firefly luciferase modulation, counter-screen for miR-21 project; P08659; purified FLuc, Km substrates, luminescence inhibition; Potency, µM (series often up to 57.5 µM), without a hit: top-dose activity change, negative = inhibition, actives largely listed as inhibitors; 6.9% of 360,000 active; AID 588342;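 further: plate controls were vehicle for no effect and reference inhibitor for full effect; nearly all actives have a fitted effect of over 55% in size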
Target sequence (P08659 whole entry, looked up): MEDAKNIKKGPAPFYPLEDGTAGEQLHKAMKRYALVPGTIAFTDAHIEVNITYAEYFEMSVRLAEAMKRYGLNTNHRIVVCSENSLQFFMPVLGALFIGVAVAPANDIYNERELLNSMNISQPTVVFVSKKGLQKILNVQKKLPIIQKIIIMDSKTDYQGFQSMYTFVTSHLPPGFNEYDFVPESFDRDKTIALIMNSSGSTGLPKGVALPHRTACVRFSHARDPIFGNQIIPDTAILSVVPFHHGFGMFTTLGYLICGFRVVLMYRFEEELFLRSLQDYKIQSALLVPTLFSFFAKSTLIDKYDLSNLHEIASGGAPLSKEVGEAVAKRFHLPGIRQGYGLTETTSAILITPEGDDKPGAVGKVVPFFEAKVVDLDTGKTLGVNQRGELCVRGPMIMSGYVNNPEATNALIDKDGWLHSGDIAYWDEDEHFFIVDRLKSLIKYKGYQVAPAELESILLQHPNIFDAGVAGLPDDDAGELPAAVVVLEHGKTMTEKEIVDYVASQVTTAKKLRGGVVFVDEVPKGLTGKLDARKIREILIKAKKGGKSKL
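Biochemical qHTS of compounds, final roughly 60 µM downward over six points, against 10 nM purified firefly luciferase using Km concentrations of substrates (10 uM D-luciferin, 10 uM ATP) in Tris acetate pH 7.5 buffer; luminescence output.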
Numbers without * were called inactive; ? = inconclusive; . = no result given. Unless noted, the call rests on the fitted dose curve; in most records, active means well fitted curve in the direction sought with a large enough effect; inconclusive means small, poorly fitted or top-dose-only effect, or another doubt; inactive means no such curve, though single readings can be large; an effect the other way counts as inactive or inconclusive. Potency means the concentration at half of the fitted maximal effect.

SMILES | uPA generation | NPC1 promoter act | ELG1 genotoxic | SMN2 splice enh | Rab9 prom act | FLuc modulator
COc1cccc2nc3cc(C)c(C)cc3nc12 | 3.2µM* | 0.89µM* | 1.5µM* | . | 0.89µM* | 0.76µM*
c1ccc2sc(N3CCCCC3)nc2c1 | -6% | . | . | . | . | .
COc1cc(/C=N/N=C(N)N)ccc1OCc1ccc(Cl)cc1 | ? | ? | 9.2µM* | 21% | ? | 3µM*
CN(C(=O)c1ccco1)c1nnc(C23CC4CC(CC(C4)C2)C3)s1 | ? | ? | ? | 16µM* | ? | 9.5µM*
Cc1occc1-c1nnc(SC(C)C(=O)Nc2ccccc2F)o1 (configuration not stated) | ? | ? | ? | . | 2.8µM* | 2%
CCOC(=O)Cc1csc(NC(=O)c2ccc(Cl)s2)n1 | -13% | -11% | 13% | . | 1% | ?
COc1ccc2oc(=O)c(-c3csc(-c4ccc(Br)cc4)n3)cc2c1 | . | . | . | . | . | 7%
CN1CCc2c(sc3c2C(=O)NC(c2ccc(OC(=O)c4ccccc4)cc2)N3)C1 (configuration not stated) | . | . | . | 16µM* | . | ?
COc1ccc(C(=O)N/N=C(/C)c2cccc(NC(=O)c3ccncc3)c2)cc1OC | -7% | 2% | -4% | . | -2% | ?
Cc1ccc(-n2nnc(-c3nccs3)n2)cc1 | 2.2µM* | ? | 0.23µM* | . | ? | 0.12µM*
COc1ccc(Oc2nnnn2-c2ccccc2)cc1 | -4% | 1% | 16% | 1% | -4% | ?
O=C(OCC(=O)N1CCN(C(=O)c2ccco2)CC1)c1ccccc1C(=O)c1ccccc1 | -4% | -2% | -2% | -8% | -4% | 0%
CCc1nnc(NC(=O)CSc2nnc(C)c(=O)n2N)s1 | 5% | 9% | 3% | . | 9% | 2%
CCOc1ccc(C2=NC(c3cccs3)=Nc3ccc(CC)cc3N2)cc1OCC | . | . | . | 3% | . | -11%
COc1cccc(/C=C/C(=O)Nc2ccc3nc4n(c(=O)c3c2)CCCC4)c1OC | ? | 5% | -11% | . | 9% | 12µM*
COc1ccccc1NC(=O)c1cc(-c2ccc(C)o2)nc2ccccc12 | -3% | -1% | -1% | . | 13% | 7.6µM*
Clc1ccccc1-c1nc(N/N=C/c2cccnc2)c2ccccc2n1 | -5% | 3% | -3% | -20% | -1% | 0%
O=C1CCC=C1C(O)c1ccc(Cl)cc1 (configuration not stated) | . | . | . | 4% | . | .
COc1ccc(CC2S/C(=N/N=C/c3ccc(O)cc3)NC2=O)cc1 (configuration not stated) | -8% | 28% | ? | 22% | ? | 0.43µM*
O=C(COc1cccc(C(F)(F)F)c1)NCC(c1cccs1)N1CCOCC1 (configuration not stated) | 3% | 0% | -5% | . | 1% | 5%
COC(=O)c1ccc(COn2nnc3ccccc32)cc1 | 2% | 1.1µM* | ? | 13µM* | 1µM* | 6.7µM*
Cc1ccc(-n2c(-c3ccncc3)nnc2-c2cccs2)cc1 | -1% | . | . | . | . | .
Cn1c(=NC(=O)C(C)(C)C)sc2cccc(F)c21 | -17% | -6% | 9% | . | 1% | ?
CCCNC(=O)C1=CC(c2ccc3c(c2)OCO3)=NS(=O)(=O)N1C | . | . | . | . | . | -18%
COc1cccc(NC(=O)N2CCN(c3cccc(C)c3C)CC2)c1 | 1% | 18% | ? | 2% | 3% | 15µM*
SMILES | uPA generation | NPC1 promoter act | ELG1 genotoxic | SMN2 splice enh | Rab9 prom act | FLuc modulator
CCC1SC(=NC(=O)c2ccc(Cl)c(Cl)c2)NC1=O (configuration not stated) | -9% | 23% | ? | ? | 23% | 24µM*
CCn1c2ccccc2c2cc(NC(=O)COC(=O)c3ccccc3F)ccc21 | 0% | -2% | ? | -51% | -5% | -1%
COc1cc2[nH]c(C(=O)N3CCC(Cc4ccccc4)CC3)cc2c(OC)c1OC | 0% | 0% | -4% | . | -7% | 24µM*
CC1CCN(C(=O)Cn2ncc3c4ccccc4n(Cc4ccc(Cl)cc4)c3c2=O)CC1 | . | . | . | 4% | . | -17%
Fc1ccc(-c2nnsc2Sc2ccccn2)cc1 | -4% | 12% | ? | 10% | 29% | -15%
Cc1ccc(CSc2nnc(-c3cccc4ccccc34)o2)cc1 | 5% | . | 3% | . | . | .
Cc1cc(C(=O)Nc2sc3c(c2C#N)CCC(C)C3)no1 (configuration not stated) | . | 1.8µM* | 2.1µM* | 14µM* | 2µM* | 2.7µM*
Cc1ccccc1CNc1nc(N(C)C)nc2c1cnn2C | . | . | . | . | . | 4%
CN(C)S(=O)(=O)c1cccc(C(=O)Nc2cc3c(cc2C(=O)O)OCCCO3)c1 | ? | 16% | 8% | . | 7% | 6µM*
CC(NC(=O)CSc1nnc(-c2cccnc2)n1N)c1ccccc1 (configuration not stated) | -3% | 2% | 0% | 10% | 2% | -3%
CCc1ccc(N(C(=O)CCC(=O)Nc2cc(C)on2)C(C(=O)NC(C)(C)C)c2ccc(OC)cc2)cc1 (configuration not stated) | -1% | 2% | -7% | . | -2% | 24µM*
CC1=NNC(=O)C1CC(=O)N/N=C(\C)c1ccco1 (configuration not stated) | 1% | 1% | -4% | 11% | 2% | 0%
O=C(N/N=C/c1ccc(-c2ccccc2)o1)c1ccccc1O | 4% | 11% | 0% | . | 19% | 5.4µM*
CS(=O)(=O)N1CCC2(CC1)CN(Cc1ccc(C#N)cc1)C2 | . | . | . | -6% | . | .
CS(=O)(=O)C1=NSC2=NC(=O)/C(=C\c3ccc(OS(=O)(=O)c4ccccc4)cc3)C(=N)N21 | 0% | 0% | 3% | . | -2% | -11%
COc1ccc(NC(=O)Nc2ccc3c(c2)N(C)C(=O)CS3)cc1Cl | -7% | -1% | -2% | -22% | 1% | 17µM*
NS(=O)(=O)c1ccc2nc(NC(=O)c3ccc4ncsc4c3)sc2c1 | 0% | 22% | 8% | . | 21% | 2.4µM*
CCNc1nc(NC(C)CC)nc(Oc2ccc(OCC)nn2)n1 (configuration not stated) | -21% | -9% | ? | 5.6µM* | -3% | -2%
Cc1cc(C(=O)N/N=C/c2ccc3c(c2)OCO3)c(C)o1 | -7% | ? | ? | . | 3.2µM* | 6µM*
COC(=O)c1nc(NC(=O)C(C)(C)C)n[nH]1 | 5% | -2% | 5% | 2% | -4% | 24µM*
O=C(NCc1cccnc1)C1CCN(Cc2cc3ccccc3n2Cc2cccc(Cl)c2)CC1 | . | . | . | . | . | -8%
Cn1cnnc1SCC(=O)c1c(N)n(Cc2ccccc2)c(=O)n(C)c1=O | -2% | -1% | 1% | 11% | 1% | -4%
CCN1C(=O)/C(=C/C=C2\C=CN(CC)c3ccccc32)SC1=S | -1% | ? | ? | 9% | 3.2µM* | ?
O=C(COC(=O)Cc1ccccc1F)Nc1ccc(SC(F)F)cc1 | -2% | -2% | 0% | ? | -3% | 13µM*
Cc1ccc(C(=O)N2CCN(c3ccc(NC(=O)c4ccc(Br)o4)cc3)CC2)cc1 | -11% | -5% | -26% | -87% | -2% | 2%
O=C(Nc1ccc(C(=O)N2CCCC2)cc1)c1ccccc1F | . | ? | 8.2µM* | ? | ? | ?
